Reference: publication PMC7862700, “An all-to-all approach to the identification of sequence-specific readers for epigenetic DNA modifications on cytosine”

Tests used:
Assay in all cases: DAPPL (digital affinity profiling via proximity ligation, sequencing); 10 mM Tris-HCl pH 7.5, 50 mM NaCl, 1 mM DTT, 4% glycerol, room temperature, 30 min; GST-TFs on glutathione beads, 16-mer random dsDNA library, 0.1% formaldehyde crosslink after washing; high values mean tight binding
[1] = biological target: T1, FEV (Homo sapiens, UniProt Q99581 1-238); details: protein: recombinant; tags: N-terminal GST; dsDNA, one strand shown
T1 sequence: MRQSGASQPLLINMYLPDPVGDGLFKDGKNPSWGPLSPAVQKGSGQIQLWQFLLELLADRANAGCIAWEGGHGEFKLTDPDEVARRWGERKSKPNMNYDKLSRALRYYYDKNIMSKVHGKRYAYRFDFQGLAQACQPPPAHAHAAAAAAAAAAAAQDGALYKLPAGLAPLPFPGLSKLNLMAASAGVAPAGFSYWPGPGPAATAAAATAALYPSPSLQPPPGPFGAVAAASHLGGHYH
In short: (§1)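 Human transcription factors were made in yeast as GST fusions, captured on glutathione beads and barcoded with DNA. With a tag-only sample included, the pool was incubated with 200 nmole of a random double-stranded 16-mer DNA library in Tris/NaCl/DTT/glycerol buffer at room temperature for 30 min, then crosslinked with 0.1% formaldehyde after washing, ligated by proximity, amplified and sequenced. For binding signal, each hexamer's read frequency for a factor is divided by its frequency for the tag-only sample.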

[2] = biological target: ETV5 (Homo sapiens, UniProt P41161 1-510); details: protein: recombinant; tags: N-terminal GST; dsDNA, one strand shown
Sequence of ETV5 (P41161 whole entry): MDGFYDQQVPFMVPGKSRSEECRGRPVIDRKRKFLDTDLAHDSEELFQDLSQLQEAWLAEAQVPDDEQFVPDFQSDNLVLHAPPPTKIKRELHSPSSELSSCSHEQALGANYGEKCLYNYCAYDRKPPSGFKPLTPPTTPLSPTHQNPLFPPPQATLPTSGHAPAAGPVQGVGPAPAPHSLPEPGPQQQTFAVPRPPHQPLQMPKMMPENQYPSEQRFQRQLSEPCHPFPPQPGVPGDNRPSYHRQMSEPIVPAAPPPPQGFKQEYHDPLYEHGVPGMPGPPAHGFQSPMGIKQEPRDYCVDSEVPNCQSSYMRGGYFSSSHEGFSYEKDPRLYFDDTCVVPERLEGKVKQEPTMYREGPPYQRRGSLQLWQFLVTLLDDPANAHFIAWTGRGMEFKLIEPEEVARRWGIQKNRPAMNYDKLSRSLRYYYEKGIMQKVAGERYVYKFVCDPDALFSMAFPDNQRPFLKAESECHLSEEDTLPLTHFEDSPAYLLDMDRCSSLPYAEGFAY
In short: as §1

[3] = biological target: HSF1 (Homo sapiens, UniProt Q00613 1-529); details: protein: recombinant; tags: N-terminal GST; chain copies: 3; dsDNA, one strand shown
Sequence of HSF1 (Q00613 whole entry): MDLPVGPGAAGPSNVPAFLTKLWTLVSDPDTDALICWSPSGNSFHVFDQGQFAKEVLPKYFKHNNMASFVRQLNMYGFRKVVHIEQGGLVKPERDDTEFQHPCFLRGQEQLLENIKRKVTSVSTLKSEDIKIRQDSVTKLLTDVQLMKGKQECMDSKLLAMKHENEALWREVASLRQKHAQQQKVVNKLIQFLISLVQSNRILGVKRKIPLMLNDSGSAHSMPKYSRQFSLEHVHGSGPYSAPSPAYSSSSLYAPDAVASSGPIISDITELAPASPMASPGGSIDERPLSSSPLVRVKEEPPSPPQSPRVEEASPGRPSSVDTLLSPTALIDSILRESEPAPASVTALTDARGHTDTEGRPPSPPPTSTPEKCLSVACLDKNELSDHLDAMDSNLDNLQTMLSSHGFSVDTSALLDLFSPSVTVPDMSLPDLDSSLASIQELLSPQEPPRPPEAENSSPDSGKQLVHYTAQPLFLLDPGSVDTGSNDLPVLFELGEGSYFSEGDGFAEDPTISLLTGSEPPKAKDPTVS
In short: as §1

[4] = biological target: T2, SPIC (Homo sapiens, UniProt Q8N5J4 1-248); details: protein: recombinant; tags: N-terminal GST; dsDNA, one strand shown
T2 sequence: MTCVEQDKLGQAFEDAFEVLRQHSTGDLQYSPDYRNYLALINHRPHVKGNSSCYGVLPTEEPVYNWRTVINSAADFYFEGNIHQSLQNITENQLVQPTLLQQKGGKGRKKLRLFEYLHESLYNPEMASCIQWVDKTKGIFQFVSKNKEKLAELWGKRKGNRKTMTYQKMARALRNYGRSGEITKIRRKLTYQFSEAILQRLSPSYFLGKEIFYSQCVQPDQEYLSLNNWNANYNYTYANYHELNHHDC
In short: as §1

[5] = biological target: ELF4 (Homo sapiens, UniProt Q99607 1-663); details: protein: recombinant; tags: N-terminal GST; dsDNA, one strand shown
Sequence of ELF4 (Q99607 whole entry): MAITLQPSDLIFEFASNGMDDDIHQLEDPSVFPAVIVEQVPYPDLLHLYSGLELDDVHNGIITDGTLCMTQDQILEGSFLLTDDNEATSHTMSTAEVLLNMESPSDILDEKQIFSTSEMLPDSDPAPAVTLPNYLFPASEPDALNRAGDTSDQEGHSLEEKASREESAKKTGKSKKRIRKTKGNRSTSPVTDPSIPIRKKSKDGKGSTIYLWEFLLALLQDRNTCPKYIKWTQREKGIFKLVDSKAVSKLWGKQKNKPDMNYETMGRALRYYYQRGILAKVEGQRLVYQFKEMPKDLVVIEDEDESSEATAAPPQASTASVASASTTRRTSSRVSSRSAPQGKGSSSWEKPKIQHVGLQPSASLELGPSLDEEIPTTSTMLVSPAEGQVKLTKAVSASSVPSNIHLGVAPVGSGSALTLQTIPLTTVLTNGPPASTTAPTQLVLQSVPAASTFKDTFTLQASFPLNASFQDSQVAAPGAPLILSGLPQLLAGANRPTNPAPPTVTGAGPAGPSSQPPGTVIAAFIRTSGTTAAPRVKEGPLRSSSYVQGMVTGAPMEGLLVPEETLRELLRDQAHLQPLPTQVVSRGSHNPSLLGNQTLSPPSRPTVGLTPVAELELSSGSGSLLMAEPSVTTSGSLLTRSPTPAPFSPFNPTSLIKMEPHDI
In short: as §1

[6] = biological target: T3, ELK4 (Homo sapiens, UniProt P28324-2 1-405); details: protein: recombinant; tags: N-terminal GST; dsDNA, one strand shown
T3 sequence: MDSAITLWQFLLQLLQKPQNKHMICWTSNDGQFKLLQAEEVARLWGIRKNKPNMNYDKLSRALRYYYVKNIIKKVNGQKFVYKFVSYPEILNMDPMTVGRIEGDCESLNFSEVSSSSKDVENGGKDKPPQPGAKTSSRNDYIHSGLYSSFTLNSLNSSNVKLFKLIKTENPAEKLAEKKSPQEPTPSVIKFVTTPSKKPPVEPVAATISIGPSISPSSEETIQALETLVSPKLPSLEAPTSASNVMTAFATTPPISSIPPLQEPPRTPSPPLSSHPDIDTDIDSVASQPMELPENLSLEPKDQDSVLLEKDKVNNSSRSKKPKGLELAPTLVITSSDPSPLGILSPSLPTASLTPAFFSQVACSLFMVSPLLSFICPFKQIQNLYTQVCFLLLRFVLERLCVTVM
In short: as §1

[7] = biological target: T4, ETV2 (Homo sapiens, UniProt O00321 1-342); details: protein: recombinant; tags: N-terminal GST; dsDNA, one strand shown
T4 sequence: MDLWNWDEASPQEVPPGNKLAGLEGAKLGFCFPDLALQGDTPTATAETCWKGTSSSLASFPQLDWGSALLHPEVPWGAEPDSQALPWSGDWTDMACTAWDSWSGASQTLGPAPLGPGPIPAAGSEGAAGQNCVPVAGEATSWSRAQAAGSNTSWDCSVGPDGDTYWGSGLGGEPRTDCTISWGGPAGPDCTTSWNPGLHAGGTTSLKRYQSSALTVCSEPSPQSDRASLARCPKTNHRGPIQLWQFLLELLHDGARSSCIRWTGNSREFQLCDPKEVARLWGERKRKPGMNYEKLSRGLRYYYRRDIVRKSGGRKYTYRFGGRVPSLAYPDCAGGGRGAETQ
In short: as §1

[8] = biological target: T5, ELF3 (Homo sapiens, UniProt P78545 1-371); details: protein: recombinant; tags: N-terminal GST; dsDNA, one strand shown
T5 sequence: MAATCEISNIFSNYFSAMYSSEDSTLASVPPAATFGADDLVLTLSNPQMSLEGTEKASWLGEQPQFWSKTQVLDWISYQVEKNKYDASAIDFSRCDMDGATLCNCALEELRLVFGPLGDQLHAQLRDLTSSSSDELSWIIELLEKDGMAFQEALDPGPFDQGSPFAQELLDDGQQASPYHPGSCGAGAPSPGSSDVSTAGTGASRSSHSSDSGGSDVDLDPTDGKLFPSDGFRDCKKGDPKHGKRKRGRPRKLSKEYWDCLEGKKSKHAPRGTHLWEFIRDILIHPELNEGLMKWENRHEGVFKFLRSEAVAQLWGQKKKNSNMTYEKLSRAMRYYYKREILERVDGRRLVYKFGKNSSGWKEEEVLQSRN
In short: as §1

[9] = biological target: CRX (Homo sapiens, UniProt O43186 1-299); details: protein: recombinant; tags: N-terminal GST; dsDNA, one strand shown
Sequence of CRX (O43186 whole entry): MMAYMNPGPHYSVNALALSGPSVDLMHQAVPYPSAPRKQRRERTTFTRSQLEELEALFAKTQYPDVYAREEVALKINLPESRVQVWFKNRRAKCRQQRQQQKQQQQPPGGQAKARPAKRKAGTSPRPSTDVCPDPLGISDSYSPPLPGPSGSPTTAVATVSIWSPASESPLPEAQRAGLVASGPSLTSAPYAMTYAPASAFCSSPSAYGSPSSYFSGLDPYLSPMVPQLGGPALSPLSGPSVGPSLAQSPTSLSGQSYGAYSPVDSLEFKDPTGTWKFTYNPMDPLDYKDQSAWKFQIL
In short: as §1

[10] = biological target: ETV1 (Homo sapiens, UniProt P50549 1-477); details: protein: recombinant; tags: N-terminal GST; dsDNA, one strand shown
Sequence of ETV1 (P50549 whole entry): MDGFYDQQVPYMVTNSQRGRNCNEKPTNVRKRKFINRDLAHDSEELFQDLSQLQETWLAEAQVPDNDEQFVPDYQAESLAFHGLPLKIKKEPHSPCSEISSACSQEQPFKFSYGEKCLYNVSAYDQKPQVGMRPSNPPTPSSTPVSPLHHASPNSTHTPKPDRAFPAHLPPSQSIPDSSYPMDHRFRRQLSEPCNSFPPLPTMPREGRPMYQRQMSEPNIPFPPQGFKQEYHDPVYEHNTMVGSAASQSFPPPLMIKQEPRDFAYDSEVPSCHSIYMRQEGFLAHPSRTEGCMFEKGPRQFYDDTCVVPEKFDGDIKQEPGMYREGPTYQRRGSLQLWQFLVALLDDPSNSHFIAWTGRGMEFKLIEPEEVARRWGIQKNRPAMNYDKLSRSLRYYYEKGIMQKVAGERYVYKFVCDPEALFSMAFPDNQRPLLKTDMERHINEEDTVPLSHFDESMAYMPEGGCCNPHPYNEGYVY
In short: as §1

[11] = biological target: T6, ERF (Homo sapiens, UniProt P50548 1-548); details: protein: recombinant; tags: N-terminal GST; dsDNA, one strand shown
T6 sequence: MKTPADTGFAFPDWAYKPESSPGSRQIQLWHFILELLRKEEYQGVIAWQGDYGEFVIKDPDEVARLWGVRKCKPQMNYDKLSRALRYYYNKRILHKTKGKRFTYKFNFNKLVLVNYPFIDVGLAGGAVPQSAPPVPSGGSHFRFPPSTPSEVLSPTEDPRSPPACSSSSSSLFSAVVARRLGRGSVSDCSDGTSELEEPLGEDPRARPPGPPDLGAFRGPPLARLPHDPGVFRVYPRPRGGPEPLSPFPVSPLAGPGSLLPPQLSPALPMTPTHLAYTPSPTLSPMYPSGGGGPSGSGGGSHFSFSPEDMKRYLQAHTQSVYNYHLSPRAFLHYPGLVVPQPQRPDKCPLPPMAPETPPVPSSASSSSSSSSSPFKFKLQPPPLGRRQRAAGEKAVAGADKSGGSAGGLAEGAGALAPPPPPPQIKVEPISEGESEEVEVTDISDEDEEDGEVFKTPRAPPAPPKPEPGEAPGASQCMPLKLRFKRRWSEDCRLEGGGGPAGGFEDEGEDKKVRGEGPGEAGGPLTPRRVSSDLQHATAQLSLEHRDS
In short: as §1

[12] = biological target: T7, ETV3L (Homo sapiens, UniProt Q6ZN32 1-361); details: protein: recombinant; tags: N-terminal GST; dsDNA, one strand shown
T7 sequence: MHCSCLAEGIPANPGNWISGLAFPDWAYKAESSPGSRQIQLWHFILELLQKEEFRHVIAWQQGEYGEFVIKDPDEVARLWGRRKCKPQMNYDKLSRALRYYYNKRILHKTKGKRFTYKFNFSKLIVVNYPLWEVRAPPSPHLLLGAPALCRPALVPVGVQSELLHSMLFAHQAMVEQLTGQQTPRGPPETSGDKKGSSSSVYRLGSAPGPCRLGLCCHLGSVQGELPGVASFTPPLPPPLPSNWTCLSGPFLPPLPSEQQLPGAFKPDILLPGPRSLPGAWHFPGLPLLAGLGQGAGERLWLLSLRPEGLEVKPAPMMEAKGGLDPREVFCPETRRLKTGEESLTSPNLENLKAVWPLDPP
In short: as §1

[13] = biological target: T8, ETS2 (Homo sapiens, UniProt P15036 1-469); details: protein: recombinant; tags: N-terminal GST; dsDNA, one strand shown
T8 sequence: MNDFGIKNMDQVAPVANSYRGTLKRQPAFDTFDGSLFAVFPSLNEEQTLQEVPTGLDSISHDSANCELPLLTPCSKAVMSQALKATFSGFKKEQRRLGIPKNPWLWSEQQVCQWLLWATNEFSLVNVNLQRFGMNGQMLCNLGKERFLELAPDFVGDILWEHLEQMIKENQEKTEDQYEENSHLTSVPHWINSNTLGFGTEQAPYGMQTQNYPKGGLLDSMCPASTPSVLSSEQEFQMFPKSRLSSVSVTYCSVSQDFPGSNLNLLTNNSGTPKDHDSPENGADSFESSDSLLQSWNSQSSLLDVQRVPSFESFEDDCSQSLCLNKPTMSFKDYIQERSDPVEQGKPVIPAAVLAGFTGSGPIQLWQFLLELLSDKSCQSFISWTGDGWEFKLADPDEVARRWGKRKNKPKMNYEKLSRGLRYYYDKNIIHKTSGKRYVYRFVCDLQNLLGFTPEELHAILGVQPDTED
In short: as §1

[14] = biological target: T9, SPDEF (Homo sapiens, UniProt O95238 1-335); details: protein: recombinant; tags: N-terminal GST; dsDNA, one strand shown
T9 sequence: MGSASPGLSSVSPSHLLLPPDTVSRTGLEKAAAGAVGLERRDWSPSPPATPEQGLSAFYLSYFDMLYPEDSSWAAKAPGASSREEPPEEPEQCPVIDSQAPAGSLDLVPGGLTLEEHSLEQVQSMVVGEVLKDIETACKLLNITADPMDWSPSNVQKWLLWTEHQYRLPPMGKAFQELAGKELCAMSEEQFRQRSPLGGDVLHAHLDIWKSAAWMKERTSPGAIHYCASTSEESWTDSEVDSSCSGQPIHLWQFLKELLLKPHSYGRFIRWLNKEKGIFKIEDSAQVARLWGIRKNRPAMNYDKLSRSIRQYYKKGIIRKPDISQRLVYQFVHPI
In short: as §1

[15] = biological target: T10, ETV7 (Homo sapiens, UniProt Q9Y603 1-341); details: protein: recombinant; tags: N-terminal GST; dsDNA, one strand shown
T10 sequence: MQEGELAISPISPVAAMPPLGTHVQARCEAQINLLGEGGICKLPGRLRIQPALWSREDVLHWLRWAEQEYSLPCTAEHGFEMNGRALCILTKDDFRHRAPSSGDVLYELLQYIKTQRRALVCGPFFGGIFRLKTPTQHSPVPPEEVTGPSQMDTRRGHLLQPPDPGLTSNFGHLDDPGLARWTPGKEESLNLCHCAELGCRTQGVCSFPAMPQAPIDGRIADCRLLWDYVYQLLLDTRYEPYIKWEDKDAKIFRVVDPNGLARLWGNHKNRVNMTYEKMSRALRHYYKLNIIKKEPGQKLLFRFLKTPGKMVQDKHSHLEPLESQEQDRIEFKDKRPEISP
In short: as §1

[16] = biological target: T11, ELF5 (Homo sapiens, UniProt Q9UKW6-2 1-255); details: protein: recombinant; tags: N-terminal GST; dsDNA, one strand shown
T11 sequence: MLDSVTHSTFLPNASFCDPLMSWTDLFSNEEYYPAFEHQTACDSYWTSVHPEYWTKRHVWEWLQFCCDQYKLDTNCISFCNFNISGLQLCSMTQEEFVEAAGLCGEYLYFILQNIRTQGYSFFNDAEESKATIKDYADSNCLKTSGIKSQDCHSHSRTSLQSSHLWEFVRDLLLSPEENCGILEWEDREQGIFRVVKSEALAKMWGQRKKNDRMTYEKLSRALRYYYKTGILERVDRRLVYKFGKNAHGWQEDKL
In short: as §1

[17] = biological target: T12, ETV3 (Homo sapiens, UniProt P41162-2 1-143); details: protein: recombinant; tags: N-terminal GST; dsDNA, one strand shown
T12 sequence: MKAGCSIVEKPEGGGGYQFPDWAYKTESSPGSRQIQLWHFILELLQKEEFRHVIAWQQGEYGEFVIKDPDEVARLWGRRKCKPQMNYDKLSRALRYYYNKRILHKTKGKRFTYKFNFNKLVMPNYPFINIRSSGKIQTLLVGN
In short: as §1

[18] = biological target: ETV6 (Homo sapiens, UniProt P41212 1-452); details: protein: recombinant; tags: N-terminal GST; dsDNA, one strand shown
Sequence of ETV6 (P41212 whole entry): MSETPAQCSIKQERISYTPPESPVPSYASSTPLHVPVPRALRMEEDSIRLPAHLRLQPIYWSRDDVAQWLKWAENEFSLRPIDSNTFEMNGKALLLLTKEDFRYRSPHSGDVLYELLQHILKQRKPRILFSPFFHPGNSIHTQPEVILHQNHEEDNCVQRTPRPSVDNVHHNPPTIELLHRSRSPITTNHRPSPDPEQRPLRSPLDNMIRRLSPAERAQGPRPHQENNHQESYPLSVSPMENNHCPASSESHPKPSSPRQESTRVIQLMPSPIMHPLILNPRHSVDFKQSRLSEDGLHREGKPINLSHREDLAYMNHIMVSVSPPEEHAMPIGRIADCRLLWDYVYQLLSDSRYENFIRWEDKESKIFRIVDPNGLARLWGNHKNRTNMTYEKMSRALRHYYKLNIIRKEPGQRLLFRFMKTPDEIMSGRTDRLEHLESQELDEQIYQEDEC
In short: as §1

ATCCGC
binding signal [1]: 2.09 fold enrichment (6-mer frequency, TF over GST control) | binding signal [2]: 1.78 fold enrichment (6-mer frequency, TF over GST control) | binding signal [3]: 1.58 fold enrichment (6-mer frequency, TF over GST control) | binding signal [4]: 1.68 fold enrichment (6-mer frequency, TF over GST control) | binding signal [5]: 1.65 fold enrichment (6-mer frequency, TF over GST control) | binding signal [6]: 1.6 fold enrichment (6-mer frequency, TF over GST control) | binding signal [7]: 1.9 fold enrichment (6-mer frequency, TF over GST control) | binding signal [8]: 1.62 fold enrichment (6-mer frequency, TF over GST control) | binding signal [9]: 2.06 fold enrichment (6-mer frequency, TF over GST control) | binding signal [10]: 1.8 fold enrichment (6-mer frequency, TF over GST control) | binding signal [11]: 1.71 fold enrichment (6-mer frequency, TF over GST control) | binding signal [12]: 1.84 fold enrichment (6-mer frequency, TF over GST control) | binding signal [13]: 1.89 fold enrichment (6-mer frequency, TF over GST control) | binding signal [14]: 2.36 fold enrichment (6-mer frequency, TF over GST control) | binding signal [15]: 1.79 fold enrichment (6-mer frequency, TF over GST control) | binding signal [16]: 2.26 fold enrichment (6-mer frequency, TF over GST control) | binding signal [17]: 1.92 fold enrichment (6-mer frequency, TF over GST control) | binding signal [18]: 1.66 fold enrichment (6-mer frequency, TF over GST control)
